According to PubChem BioAssay AID1159580 (chemical genetic matrix, 2015):
The whole screen tested about 5,500 compounds, of which about 2,000 (36%) were called active. Inconclusive results (about 18%) are left out. Cut-off read from the data, not from the text of the source: active = normalized growth mostly below about 0.91 (no sharp cut-off); inconclusive = no clear call, values can overlap the other calls; inactive = mostly above about 0.92. Some of the results follow.

Test: chemical genetic growth profiling, strain panel (AID 1159580);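 note: tested at 20 µM; growth read once vehicle control cultures reached saturation at 30 °C; 1 = growth at the plate median or of vehicle wells; lower values mean less growth of the strain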
Conditions: growth OD

Measured: normalized growth

CCC1(c2ccccc2)C(=O)NCNC1=O
inactive: S. cerevisiae deletion strains, locus YJR075W, strain HOC1, hits give low values 1.01 | S. cerevisiae deletion strains, locus YKL009W, strain mrt4, hits give low values 0.998 | S. cerevisiae deletion strains, locus YKL068W, hits give low values 0.997 | S. cerevisiae deletion strains, locus YKL085W, strain MDH1 (second series), hits give low values 0.996 | S. cerevisiae deletion strains, locus YKL085W, strain MDH1, hits give low values 0.996 | S. cerevisiae deletion strains, locus YKL160W, strain elf1, hits give low values 1.02 | S. cerevisiae deletion strains, locus YKL190W, strain CNB1, hits give low values 1.01 | S. cerevisiae deletion strains, locus YKR001C, strain vps1, hits give low values 0.995 | S. cerevisiae deletion strains, locus YKR026C, strain gcn3, hits give low values 0.978 | S. cerevisiae deletion strains, locus YKR091W, strain srl3, hits give low values 0.999 | S. cerevisiae deletion strains, locus YLL001W, strain dnm1, hits give low values 1.02 | S. cerevisiae deletion strains, locus YLL026W, hits give low values 1 | S. cerevisiae deletion strains, locus YLL041C, strain sdh2, hits give low values 1.01 | S. cerevisiae deletion strains, locus YLR027C, strain aat2, hits give low values 1.01 | S. cerevisiae deletion strains, locus YLR039C, strain RIC1, hits give low values 0.971 | S. cerevisiae deletion strains, locus YLR058C, strain SHM2, hits give low values 1.01 | S. cerevisiae deletion strains, locus YLR102C, strain apc9, hits give low values 0.996 | S. cerevisiae deletion strains, locus YLR113W, strain HOG1, hits give low values 0.993 | S. cerevisiae deletion strains, locus YLR221C, strain rsa3, hits give low values 1.01 | S. cerevisiae deletion strains, locus YLR258W, strain gsy2, hits give low values 1.01 | S. cerevisiae deletion strains, locus YLR262C, strain YPT6 (second series), hits give low values 1.03 | S. cerevisiae deletion strains, locus YLR262C, strain YPT6, hits give low values 0.995 | S. cerevisiae deletion strains, locus YLR268W, strain sec22, hits give low values 0.981 | S. cerevisiae deletion strains, locus YLR320W, strain mms22, hits give low values 1.02 | S. cerevisiae deletion strains, locus YLR330W, strain CHS5, hits give low values 1.01 | S. cerevisiae deletion strains, locus YLR342W, strain FKS1 (second series), hits give low values 1.01 | S. cerevisiae deletion strains, locus YLR342W, strain FKS1, hits give low values 1.03 | S. cerevisiae deletion strains, locus YLR357W, strain rsc2, hits give low values 1.02 | S. cerevisiae deletion strains, locus YLR370C, strain arc18, hits give low values 1.01 | S. cerevisiae deletion strains, locus YLR371W, strain rom2, hits give low values 1 | S. cerevisiae deletion strains, locus YLR384C, strain iki3, hits give low values 1.01 | S. cerevisiae deletion strains, locus YLR418C, strain cdc73, hits give low values 0.992 | S. cerevisiae deletion strains, locus YML016C, strain PPZ1, hits give low values 1 | S. cerevisiae deletion strains, locus YML032C, strain rad52, hits give low values 0.992 | S. cerevisiae deletion strains, locus YML120C, strain ndi1, hits give low values 1.01 | S. cerevisiae deletion strains, locus YML124C, strain tub3, hits give low values 0.995 | S. cerevisiae deletion strains, locus YMR058W, strain fet3, hits give low values 0.995 | S. cerevisiae deletion strains, locus YMR078C, strain ctf18, hits give low values 1 | S. cerevisiae deletion strains, locus YMR125W, strain sto1, hits give low values 0.979 | S. cerevisiae deletion strains, locus YMR129W, hits give low values 0.99 | S. cerevisiae deletion strains, locus YMR205C, strain PFK2, hits give low values 1.02 | S. cerevisiae deletion strains, locus YMR223W, strain ubp8, hits give low values 0.995 | S. cerevisiae deletion strains, locus YMR231W, strain pep5, hits give low values 1.01 | S. cerevisiae deletion strains, locus YMR263W, strain SAP30, hits give low values 0.982 | S. cerevisiae deletion strains, locus YMR307W, strain GAS1, hits give low values 0.998 | S. cerevisiae deletion strains, locus YNL067W, strain RPL9B, hits give low values 1.01 | S. cerevisiae deletion strains, locus YNL071W, strain lat1, hits give low values 1 | S. cerevisiae deletion strains, locus YNL128W, strain TEP1, hits give low values 1.02 | S. cerevisiae deletion strains, locus YNL153C, strain GIM3, hits give low values 1.13 | S. cerevisiae deletion strains, locus YNL175C, strain NOP13, hits give low values 0.997 | S. cerevisiae deletion strains, locus YNL183C, strain NPR1, hits give low values 0.975 | S. cerevisiae deletion strains, locus YNL197C, strain WHI3, hits give low values 0.976 | S. cerevisiae deletion strains, locus YNL209W, strain ssb2, hits give low values 1.01 | S. cerevisiae deletion strains, locus YNL224C, strain SQS1, hits give low values 1 | S. cerevisiae deletion strains, locus YNL233W, strain BNI4, hits give low values 1 | S. cerevisiae deletion strains, locus YNL248C, strain rpa49, hits give low values 1.01 | S. cerevisiae deletion strains, locus YNL250W, strain rad50, hits give low values 0.998 | S. cerevisiae deletion strains, locus YNL271C, strain bni1, hits give low values 0.993 | S. cerevisiae deletion strains, locus YNL298W, strain CLA4, hits give low values 1.01 | S. cerevisiae deletion strains, locus YNL307C, strain MCK1, hits give low values 0.995 | S. cerevisiae deletion strains, locus YNL322C, strain KRE1 (second series), hits give low values 1.01 | S. cerevisiae deletion strains, locus YNL322C, strain KRE1, hits give low values 1 | S. cerevisiae deletion strains, locus YNR049C, strain mso1, hits give low values 1 | S. cerevisiae deletion strains, locus YNR052C, strain pop2, hits give low values 0.998 | S. cerevisiae deletion strains, locus YOL006C, strain TOP1, hits give low values 0.989 | S. cerevisiae deletion strains, locus YOL012C, strain htz1 0.947 | S. cerevisiae deletion strains, locus YOL147C, strain pex11, hits give low values 0.988 | S. cerevisiae deletion strains, locus YOR001W, strain rrp6, hits give low values 0.981 | S. cerevisiae deletion strains, locus YOR061W, strain CKA2, hits give low values 1 | S. cerevisiae deletion strains, locus YOR069W, strain VPS5, hits give low values 1.01 | S. cerevisiae deletion strains, locus YOR070C, strain gyp1, hits give low values 1.01 | S. cerevisiae deletion strains, locus YOR080W, strain dia2, hits give low values 1.01 | S. cerevisiae deletion strains, locus YOR083W, strain WHI5 (second series), hits give low values 1 | S. cerevisiae deletion strains, locus YOR083W, strain WHI5, hits give low values 1.02 | S. cerevisiae deletion strains, locus YOR106W, strain vam3, hits give low values 1.01 | S. cerevisiae deletion strains, locus YOR136W, strain idh2, hits give low values 1 | S. cerevisiae deletion strains, locus YOR144C, strain elg1, hits give low values 0.992 | S. cerevisiae deletion strains, locus YOR184W, strain ser1, hits give low values 1.01 | S. cerevisiae deletion strains, locus YOR231W, strain MKK1, hits give low values 1 | S. cerevisiae deletion strains, locus YOR265W, strain rbl2, hits give low values 1 | S. cerevisiae deletion strains, locus YOR270C, strain vph1, hits give low values 1.02 | S. cerevisiae deletion strains, locus YOR290C, strain snf2, hits give low values 1.01 | S. cerevisiae deletion strains, locus YOR316C, strain cot1, hits give low values 0.996 | S. cerevisiae deletion strains, locus YPL051W, strain arl3, hits give low values 1.01 | S. cerevisiae deletion strains, locus YPL055C, strain LGE1, hits give low values 1.01 | S. cerevisiae deletion strains, locus YPL078C, strain atp4, hits give low values 0.994 | S. cerevisiae deletion strains, locus YPL106C, strain sse1, hits give low values 1.01 | S. cerevisiae deletion strains, locus YPL240C, strain hsp82, hits give low values 0.992 | S. cerevisiae deletion strains, locus YPL241C, strain CIN2, hits give low values 1.01 | S. cerevisiae deletion strains, locus YPL256C, strain CLN2, hits give low values 1 | S. cerevisiae deletion strains, locus YPR119W, strain clb2, hits give low values 0.996 | S. cerevisiae deletion strains, locus YPR141C, strain kar3, hits give low values 0.989 | S. cerevisiae deletion strains, locus YPR163C, strain tif3, hits give low values 0.994 | S. cerevisiae deletion strains, locus YPR167C, strain met16, hits give low values 0.995 | S. cerevisiae deletion strains, strain wtn01, hits give low values 0.991 | S. cerevisiae strains, strain wild type, hits give low values 1.01
